# Data: PMC8384837, “Expanding the binding specificity for RNA recognition by a PUF domain”
# Columns and labels:
# Assay in all cases: yeast three-hybrid, YBZ-1, SC-Leu-His + 0.5 mM 3-AT, 4 days
# Settings in all cases: tags: N-Gal4 AD-HA kept; label: inside an RPR1-promoter hybrid RNA with tandem MS2 sites; ssRNA
# [1] = molecular target: PUM1 PUF domain R1-RGC (Homo sapiens, UniProt Q14671 828-1176, S863R;R864G;Q867C)
# In short: (§1)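 Matching RNA elements and Pumilio-1 PUF domain libraries, randomized at the three base-contacting residues of every repeat, were co-expressed from a centromeric plasmid in strain YBZ-1 (LexA–MS2 coat fusion, HIS3 reporter). The repeat regions were PCR-amplified and Illumina-sequenced from cells grown four days on SC-Leu (input) or SC-Leu-His + 0.5 mM 3-AT (selection). The interaction score is the log change in variant frequency from input to selection. It is computed in log2, with a pseudocount of 1 for absent variants.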
# [2] = molecular target: PUM1 PUF domain R3-QRS (Homo sapiens, UniProt Q14671 828-1176, C935Q;Q939S)
# In short: as §1
# [3] = molecular target: PUM1 PUF domain R5-KQC (Homo sapiens, UniProt Q14671 828-1176, C1007K;R1008Q;Q1011C)
# In short: as §1
# [4] = molecular target: PUM1 PUF domain R3-RAG (Homo sapiens, UniProt Q14671 828-1176, C935R;R936A;Q939G)
# In short: as §1
# [5] = molecular target: PUM1 PUF domain R8-LFG (Homo sapiens, UniProt Q14671 828-1176, N1122L;Y1123F;Q1126G)
# In short: as §1
# [6] = molecular target: PUM1 PUF domain R5-VYF (Homo sapiens, UniProt Q14671 828-1176, C1007V;R1008Y;Q1011F)
# In short: as §1
# [7] = molecular target: PUM1 PUF domain R4-GPN (Homo sapiens, UniProt Q14671 828-1176, N971G;H972P;Q975N)
# In short: as §1
# [8] = molecular target: PUM1 PUF domain R4-WFG (Homo sapiens, UniProt Q14671 828-1176, N971W;H972F;Q975G)
# In short: as §1
# [9] = molecular target: PUM1 PUF domain R2-RRC (Homo sapiens, UniProt Q14671 828-1176, N899R;Y900R;Q903C)
# In short: as §1
# [10] = molecular target: PUM1 PUF domain R4-VFP (Homo sapiens, UniProt Q14671 828-1176, N971V;H972F;Q975P)
# In short: as §1
# PUM1 PUF domain R1-RGC, sequence (Q14671 828-1176 S863R/R864G/Q867C): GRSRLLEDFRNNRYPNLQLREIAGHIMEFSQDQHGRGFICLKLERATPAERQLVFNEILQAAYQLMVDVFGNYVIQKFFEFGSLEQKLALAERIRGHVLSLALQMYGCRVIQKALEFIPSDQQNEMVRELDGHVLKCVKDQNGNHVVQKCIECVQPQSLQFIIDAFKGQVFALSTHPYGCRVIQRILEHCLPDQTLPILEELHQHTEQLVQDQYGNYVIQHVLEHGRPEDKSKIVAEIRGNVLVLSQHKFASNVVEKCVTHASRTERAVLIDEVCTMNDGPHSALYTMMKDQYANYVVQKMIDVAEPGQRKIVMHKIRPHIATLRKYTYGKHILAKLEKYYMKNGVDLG
# PUM1 PUF domain R8-LFG, sequence (Q14671 828-1176 N1122L/Y1123F/Q1126G): as the sequence (Q14671 828-1176 S863R/R864G/Q867C) above, with R36S, G37R, C40Q, N295L, Y296F, Q299G counted along it
# PUM1 PUF domain R4-WFG, sequence (Q14671 828-1176 N971W/H972F/Q975G): as the sequence (Q14671 828-1176 S863R/R864G/Q867C) above, with R36S, G37R, C40Q, N144W, H145F, Q148G counted along it
# PUM1 PUF domain R3-QRS, sequence (Q14671 828-1176 C935Q/Q939S): as the sequence (Q14671 828-1176 S863R/R864G/Q867C) above, with R36S, G37R, C40Q, C108Q, Q112S counted along it
# PUM1 PUF domain R5-KQC, sequence (Q14671 828-1176 C1007K/R1008Q/Q1011C): as the sequence (Q14671 828-1176 S863R/R864G/Q867C) above, with R36S, G37R, C40Q, C180K, R181Q, Q184C counted along it
# PUM1 PUF domain R4-GPN, sequence (Q14671 828-1176 N971G/H972P/Q975N): as the sequence (Q14671 828-1176 S863R/R864G/Q867C) above, with R36S, G37R, C40Q, N144G, H145P, Q148N counted along it
# PUM1 PUF domain R4-VFP, sequence (Q14671 828-1176 N971V/H972F/Q975P): as the sequence (Q14671 828-1176 S863R/R864G/Q867C) above, with R36S, G37R, C40Q, N144V, H145F, Q148P counted along it
# PUM1 PUF domain R5-VYF, sequence (Q14671 828-1176 C1007V/R1008Y/Q1011F): as the sequence (Q14671 828-1176 S863R/R864G/Q867C) above, with R36S, G37R, C40Q, C180V, R181Y, Q184F counted along it
# PUM1 PUF domain R3-RAG, sequence (Q14671 828-1176 C935R/R936A/Q939G): as the sequence (Q14671 828-1176 S863R/R864G/Q867C) above, with R36S, G37R, C40Q, C108R, R109A, Q112G counted along it
# PUM1 PUF domain R2-RRC, sequence (Q14671 828-1176 N899R/Y900R/Q903C): as the sequence (Q14671 828-1176 S863R/R864G/Q867C) above, with R36S, G37R, C40Q, N72R, Y73R, Q76C counted along it
sequence,measurement,setting,value
GGCUAGAACUAGUGGAUCCCCCGGCGCCCGGCGGCUCGAGCCCGGGUAAGUGUAAAUGGUCUGCAUGCCGCCGGGCGCCAUGCCUGCAGGUCGACUCUAGAAAACAUG,binding signal,[1],1.27 log2 enrichment (interaction score)
GGCUAGAACUAGUGGAUCCCCCGGCGCCCGGCGGCUCGAGCCCGGGUAAGUGUAAGUAGUCUGCAUGCCGCCGGGCGCCAUGCCUGCAGGUCGACUCUAGAAAACAUG,binding signal,[2],2.75 log2 enrichment (interaction score)
GGCUAGAACUAGUGGAUCCCCCGGCGCCCGGCGGCUCGAGCCCGGGUAAGUGUCAAUAGUCUGCAUGCCGCCGGGCGCCAUGCCUGCAGGUCGACUCUAGAAAACAUG,binding signal,[3],3.25 log2 enrichment (interaction score)
GGCUAGAACUAGUGGAUCCCCCGGCGCCCGGCGGCUCGAGCCCGGGUAAGUGUAAUUAGUCUGCAUGCCGCCGGGCGCCAUGCCUGCAGGUCGACUCUAGAAAACAUG,binding signal,[4],3.75 log2 enrichment (interaction score)
same,binding signal,[2],2.68 log2 enrichment (interaction score)
GGCUAGAACUAGUGGAUCCCCCGGCGCCCGGCGGCUCGAGCCCGGGUAAGUGUAAAUCGUCUGCAUGCCGCCGGGCGCCAUGCCUGCAGGUCGACUCUAGAAAACAUG,binding signal,[1],3.36 log2 enrichment (interaction score)
GGCUAGAACUAGUGGAUCCCCCGGCGCCCGGCGGCUCGAGCCCGGGUAAGUGUAAAUAGUCUGCAUGCCGCCGGGCGCCAUGCCUGCAGGUCGACUCUAGAAAACAUG,binding signal,[5],1.28 log2 enrichment (interaction score)
same,binding signal,[6],2.44 log2 enrichment (interaction score)
same,binding signal,[7],3.62 log2 enrichment (interaction score)
same,binding signal,[8],1.81 log2 enrichment (interaction score)
GGCUAGAACUAGUGGAUCCCCCGGCGCCCGGCGGCUCGAGCCCGGGUAAGUGUAAAGAGUCUGCAUGCCGCCGGGCGCCAUGCCUGCAGGUCGACUCUAGAAAACAUG,binding signal,[9],2.42 log2 enrichment (interaction score)
GGCUAGAACUAGUGGAUCCCCCGGCGCCCGGCGGCUCGAGCCCGGGUAAGUGUAAAUUGUCUGCAUGCCGCCGGGCGCCAUGCCUGCAGGUCGACUCUAGAAAACAUG,binding signal,[1],2.07 log2 enrichment (interaction score)
GGCUAGAACUAGUGGAUCCCCCGGCGCCCGGCGGCUCGAGCCCGGGUAAGCGUAAAUAGUCUGCAUGCCGCCGGGCGCCAUGCCUGCAGGUCGACUCUAGAAAACAUG,binding signal,[5],2.38 log2 enrichment (interaction score)
GGCUAGAACUAGUGGAUCCCCCGGCGCCCGGCGGCUCGAGCCCGGGUAAGUGUAUAUAGUCUGCAUGCCGCCGGGCGCCAUGCCUGCAGGUCGACUCUAGAAAACAUG,binding signal,[10],3.78 log2 enrichment (interaction score)
same,binding signal,[8],2.4 log2 enrichment (interaction score)
